Test [1] in a line: Cell Viability - HUV-EC-C (AID 542).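 Note: cells exposed to compound for 40 hours; nearly all actives have a fitted effect of over 35% in size.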 Note: potency is the fitted concentration of half-maximal effect. As to conditions: HUV-EC-C endothelial cell viability, qHTS; series mostly up to 92.2 µM. In a few lines:
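Concentration-dependent ATP loss in HUV-EC-C cells is the measure. Exposure lasts 40 hr at 37 °C; luminescence follows CellTiter-Glo addition, and Hill fits give AC50.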

The nature of test [2]: Cell Viability - Mesenchymal (AID 546).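 Note: cells exposed to compound for 40 hours before reading.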 As to conditions: mesenchymal cells viability, qHTS; series mostly up to 91.7 µM. In a few lines: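 Human renal mesenchymal cells (glomerulus-derived), 1000 cells/well, 5 hr 37 °C pre-incubation; compound 40 hr, 37 °C; CellTiter-Glo, 20 min RT; luminescence; AC50 via Hill equation.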
Test [3] is described as follows: Cellular Toxicity (caspase-3) HepG2 (AID 654).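 Note: cells exposed to compound for 16 hours before reading; 0% = DMSO alone and 100% = caspase signal from 100 µM tamoxifen.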 As to conditions: HepG2 caspase-3 activation, luminescence, 0% = DMSO only, 100% = tamoxifen; series mostly up to 92.2 µM. The procedure, abridged:
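Concentration-response AC50 values reflect caspase-3/7 induction in HepG2 cells after 16 hours of compound exposure, quantified by luminescence from liberated aminoluciferin and referenced to 100 uM tamoxifen as full stimulation.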

Test [4] in a line: Cellular Toxicity (caspase-3) HUV-EC-C (AID 656). As to conditions: HUV-EC-C cells, caspase-3 activation (apoptosis), vehicle = 0, 100 µM tamoxifen = 100%; series mostly up to 92.2 µM. In a few lines:
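HUV-EC-C cells (1000/well) in complete medium, compound-treated 16 h at 37 °C; caspase-3/7 activity read by Caspase-Glo 3/7 luminescence. Normalized to DMSO (basal) and 100 uM tamoxifen (100%); AC50 from Hill-equation concentration-response fits.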

Test [5] is described as follows: Cellular Toxicity (caspase-3) BJ (AID 658). As to conditions: BJ fibroblasts, luminescence, normalized: DMSO 0%, staurosporine 100%; series mostly up to 91.7 µM. In a few lines:
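qHTS, BJ fibroblasts, 1000 cells/well; 5 hr preincubation, 16 hr compound, 37 °C; Caspase-Glo 3/7 reagent, 1 hr RT; luminescence. DMSO = 0%, 10 uM staurosporine = 100%. Hill-equation AC50.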

The nature of test [6]: Cellular Toxicity (caspase-3) MRC-5 (AID 659). As to conditions: MRC-5 cells, luminescence, normalized: DMSO 0%, 10 µM staurosporine 100%; series mostly up to 91.7 µM. In a few lines: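 MRC-5 fibroblasts, 1500/well; 16 h cpd, 37 °C; Caspase-Glo 3/7, 1 h RT; lumi read. Norm: DMSO = 0%, 10 uM staurosporine = 100%. Hill-fit AC50 from qHTS conc-response.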
Test [7] in a line: Confirmation and Secondary Assay for Modulators of Hemoglobin Beta Chain Splicing at IVS2 654 locus (AID 910).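 Note: HeLa cells stably carrying EGFP split by mutant beta-globin IVS2-654 intron; % of control where 0% means no effect.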 As to conditions: HeLa EGFP-654 splicing reporter, GFP fluorescence, 48 h; series mostly up to 46.1 µM. The procedure, abridged:
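HeLa cells stably expressing EGFP interrupted by β-globin IVS2-654 intron, seeded overnight in Opti-MEM/2% FCS, then treated 2 days at 37 °C. Restored splicing read as total peak GFP intensity per well by laser scanning cytometry (488 nm excitation, 500–520 nm emission); 500 nM antisense PNA as control.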

Test [8] can be described thus: Confirmation and Secondary Assay for Modulators of Hemoglobin Beta Chain Splicing at IVS2 705 locus (AID 930).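 Note: HeLa cells stably expressing the EGFP-705 splicing reporter; GFP fluorescence per well restored by corrected splicing of the IVS2-705 intron in EGFP; % of control where 0% means no effect.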 As to conditions: HeLa EGFP-705 splicing reporter, GFP fluorescence, 48 h; series mostly up to 46.1 µM. The procedure, abridged:
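Secondary splice-site specificity test uses HeLa expressing CMV-driven EGFP interrupted by IVS2-705; cells were treated 2 days at 37C with 500 nM antisense PNA as positive control.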

Test [9] can be described thus: qHTS Assay for Identification of Small Molecule Inducers of Hypoxia Response (AID 2120; active = well fitted curve in the direction sought with a large enough effect in the signal ratio, with a control signal flat, not every such curve was filed as active; the % refers to the signal ratio; note: 0% is about no effect). As to conditions: hypoxia response reporter cells, beta-lactamase ratio readout; series mostly up to 104 µM. The procedure, abridged: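 HRE-bla ME-180, 2500 cells/well, 0.5% dialyzed FBS medium; cpd titration, 17 h 37 degrees C; CCF4 2.5 h RT; Ex 405, Em 460/530 ratio -> %Activity, AC50.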

A short description of test [10]: qHTS assay for small molecule antagonists of retinoid X receptor alpha signaling (AID 588546).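 Note: cells stimulated with 9-cis-retinoic acid as agonist; % is set by controls: 0 for no effect and ±100 for the full control effect.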 As to conditions: HEK293T RXRa-UAS-bla, beta-lactamase ratio, antagonist mode; measured here: W530 green channel, cytotoxicity proxy. In a few lines:
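Beta-lactamase reporter inhibition, read as CCF4 fluorescence ratio (ex 405, em 460/530 nm) after 2 h at RT. HEK293T UAS-bla cells, 2500/well, were stimulated with 9-cis-RA at 500 or 100 nM final alongside test compound for 18 h at 37 C.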

Test [11] concerns the target Thyroid hormone receptor beta (Homo sapiens) (UniProt P10828). Briefly: qHTS assay for small molecule antagonists of thyroid hormone receptor beta signaling (AID 588547; active = well fitted inhibition curve with a large enough effect in the signal ratio, with a control signal flat, not every such curve was filed as active; the % refers to the signal ratio;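 note: cells stimulated with 0.4 nM T3 agonist during compound exposure; % is set by controls: 0 for no effect and ±100 for the full control effect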). As to conditions: TR-UAS-bla HEK293, beta-lactamase ratio, antagonist mode, 18 h. The procedure, abridged: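 TR-UAS-bla GripTite HEK293 cells in 2% charcoal/dextran FBS medium; compounds 0.59 nM to 92 uM with T3 at 0.4nM final, 18 h at 37 C. Beta-lactamase read by CCF4 fluorescence (460/530 nm); Hill fits gave IC50 and efficacy.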

Test [12] is described as follows: qHTS assay for small molecule agonists of the antioxidant response element (ARE) signaling pathway (AID 651741; active = well fitted activation curve with a large enough effect in the signal ratio; the % refers to the signal ratio; note: potency is the fitted concentration of half-maximal effect; for activation: % of control where 0% means no effect). As to conditions: HepG2 ARE-bla reporter, beta-lactamase FRET ratio, 16 h; series mostly up to 96 µM. The procedure, abridged:
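HepG2 ARE-bla reporter cells, 2,000/well; 5 h settle at 37 C/5% CO2; compound pin transfer (23 nL, DMSO); 16 h at 37 C; LiveBLAzer B/G FRET substrate, 2 h RT; fluorescence intensity read.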

A short description of test [13]: qHTS assay for small molecule activators of the nuclear factor-kappa B (NF-kB) signaling pathway (AID 651749; active = well fitted activation curve with a large enough effect in the signal ratio; the % refers to the signal ratio; note: % of control where 0% means no effect). As to conditions: NF-kB-bla ME-180 cells, beta-lactamase FRET ratio, 16 h; activation: stronger effect = higher value. In a few lines:
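NF-kB-bla ME-180 cells, 2,000/well; 23 nL compound or DMSO pinned; 16 hr, 37C/5% CO2; beta-lactamase FRET read-out.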

For test [14], the target named is Tumor necrosis factor (Homo sapiens) (UniProt P01375). Briefly: qHTS assay to identify small molecules that stimulate Tumor Necrosis Factor-alpha (TNF-alpha) secretion (AID 651757; active = well fitted curve in the direction sought with a large enough effect in the signal ratio; the % refers to the signal ratio; note: 0% is about no effect). As to conditions: Human cells, HTRF 665/615 ratio; series mostly up to 92.2 µM. In a few lines:
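Using 3000 THP-1 cells per well, compounds and controls were applied for 17 hrs at 37 C. Detection followed with two labeled anti-TNF-alpha antibodies (cryptate donor, XL665 acceptor) for 3 hr at room temperature, measured by TR-FRET.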

Test [15] is described as follows: qHTS assay for cell viability of HEK293 cells (AID 743288). Note: % is set by controls: 0 for no effect and ±100 for the full control effect; nearly all actives have a fitted effect of over 50% in size. As to conditions: ATP luminescence (CellTiter-Glo), 18 h; max response: stronger effect = lower value. The procedure, abridged:
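Steps: plate 2,000 parental HEK293 cells per well; incubate ≥5 h, 37 C; add compounds in DMSO; incubate 18 h, 37 C; add CellTiter-Glo; wait 30 min at room temperature; read luminescence.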

Test [16] deals with Guanine nucleotide-binding protein G(i) subunit alpha-1 (Homo sapiens) (UniProt P63096). Briefly: qHTS Assay for Inhibitors of RGS12 GoLoco Motif Activity (Green Fluorophore) (AID 879).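 Note: 0% = labeled peptide with Gαi1 and full inhibition = labeled peptide alone without protein; negative values mean loss of peptide binding seen as reduced polarization.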 As to conditions: Galphai1/FITC-RGS12 GoLoco peptide, fluorescence polarization; series mostly up to 57.1 µM. In a few lines: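 A drop in FITC polarization marked displacement of the FITC-tagged RGS12 GoLoco peptide (10 nM) from Gαi1 (50 nM). Compounds were incubated 10 min at room temperature in Tris pH 7.5 buffer containing 150 mM NaCl, 0.1 mM GDP and 0.05% NP40; unlabeled peptide titration served as control.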

Test [17] has as its target Pyruvate kinase (Leishmania mexicana) (UniProt Q27686). The test is described as follows: qHTS Validation Assay for Inhibitors of Leishmania Mexicana Pyruvate Kinase (AID 945).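 Note: 0% = DMSO only neutral control wells.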 As to conditions: purified L. mexicana pyruvate kinase, enzyme activity, E451W mutant enzyme; series mostly up to 57.5 µM. In a few lines:
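Read-out: luminescence from PKLight stop/detection reagent, data normalized to DMSO. Reaction: 0.2 nM E451W LmPYK, 0.5 mM PEP, 0.1 mM ADP, pH 7.2, 1 h room temperature.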

The target in test [18] is Alpha-galactosidase A (Homo sapiens) (UniProt P06280). Briefly: Counterscreen for Glucocerebrosidase Inhibitors: qHTS Assay for Human alpha-Galactosidase at pH 4.5 (AID 992). Note: 0% is about no effect. As to conditions: purified enzyme, fluorogenic substrate; series mostly up to 76.9 µM. The procedure, abridged:
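Steps: enzyme (2 nM final), then compound across 0.7 nM to 77 uM, then 80 uM fluorogenic galactopyranoside substrate; incubate 20 min at room temperature; quench at pH 10; measure fluorescence at 365/440 nm.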

The target of test [19] is alpha-glucosidase (Oryza sativa, rice) (UniProt Q653V4). Briefly: Counterscreen for Glucocerebrosidase Inhibitors: qHTS Assay for Rice alpha-Glucosidase at pH 5.0 (AID 997).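 Note: 0% = full activity with enzyme and -100% = basal without enzyme.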 As to conditions: rice alpha-glucosidase enzyme activity; series mostly up to 76.9 µM. In a few lines: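 Endpoint fluorogenic assay at pH 5.0: compounds (0.7 nM to 77 uM) titrated against 4 nM rice enzyme and 400 uM 4-MU-alpha-glucoside for 20 min at room temperature; NaOH/glycine stop, read ex 365/em 440 nm, Hill-fitted AC50.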

The results in this text go back to PubChem BioAssay (NCATS).

Several values for one entry are separate records, joined by “and”; a condition that tells them apart may be missing. Equal entries are not always repeated. Records with an inconclusive call do not appear. Activity calls are given as the source filed them. Unless noted, calls come from the whole dose curve; as a rule, active = well fitted curve in the direction sought with a large enough effect; inconclusive = small, poorly fitted or top-dose-only effect, or another doubt; inactive = no such curve, though single readings can be large; an effect the other way counts as inactive or inconclusive.

Sequence of Thyroid hormone receptor beta (Homo sapiens) (P10828 whole entry, looked up): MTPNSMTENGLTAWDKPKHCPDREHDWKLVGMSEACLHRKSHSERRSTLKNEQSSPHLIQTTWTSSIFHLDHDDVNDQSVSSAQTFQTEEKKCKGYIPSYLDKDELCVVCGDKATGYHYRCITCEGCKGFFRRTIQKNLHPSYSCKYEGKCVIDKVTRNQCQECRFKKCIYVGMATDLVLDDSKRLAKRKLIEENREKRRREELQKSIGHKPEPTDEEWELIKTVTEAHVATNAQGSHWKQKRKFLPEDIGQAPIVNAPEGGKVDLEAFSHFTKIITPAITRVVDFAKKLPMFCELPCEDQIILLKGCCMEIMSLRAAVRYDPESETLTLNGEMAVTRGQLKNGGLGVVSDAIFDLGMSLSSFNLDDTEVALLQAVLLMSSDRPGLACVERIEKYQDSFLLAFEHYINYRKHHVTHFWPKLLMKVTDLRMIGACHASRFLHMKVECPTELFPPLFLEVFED
Sequence of Tumor necrosis factor (Homo sapiens) (P01375 whole entry, looked up): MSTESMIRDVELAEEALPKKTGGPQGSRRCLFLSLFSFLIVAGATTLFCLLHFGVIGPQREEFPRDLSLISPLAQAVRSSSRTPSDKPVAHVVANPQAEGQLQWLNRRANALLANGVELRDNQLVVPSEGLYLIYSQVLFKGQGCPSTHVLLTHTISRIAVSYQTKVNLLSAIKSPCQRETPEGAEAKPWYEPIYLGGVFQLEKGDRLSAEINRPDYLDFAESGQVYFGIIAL
Sequence of Alpha-galactosidase A (Homo sapiens) (P06280 whole entry, looked up): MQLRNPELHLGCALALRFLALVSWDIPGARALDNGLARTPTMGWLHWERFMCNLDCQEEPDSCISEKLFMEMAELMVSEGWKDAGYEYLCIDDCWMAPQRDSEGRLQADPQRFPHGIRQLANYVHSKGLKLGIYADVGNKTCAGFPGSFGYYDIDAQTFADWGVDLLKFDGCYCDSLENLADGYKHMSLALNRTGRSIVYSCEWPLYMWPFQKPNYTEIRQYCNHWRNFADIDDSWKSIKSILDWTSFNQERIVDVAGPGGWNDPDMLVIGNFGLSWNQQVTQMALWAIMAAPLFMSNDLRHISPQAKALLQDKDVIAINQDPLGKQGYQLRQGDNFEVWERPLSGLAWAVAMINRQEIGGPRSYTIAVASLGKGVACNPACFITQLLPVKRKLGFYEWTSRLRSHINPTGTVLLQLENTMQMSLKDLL
Sequence of Guanine nucleotide-binding protein G(i) subunit alpha-1 (Homo sapiens) (P63096 whole entry, looked up): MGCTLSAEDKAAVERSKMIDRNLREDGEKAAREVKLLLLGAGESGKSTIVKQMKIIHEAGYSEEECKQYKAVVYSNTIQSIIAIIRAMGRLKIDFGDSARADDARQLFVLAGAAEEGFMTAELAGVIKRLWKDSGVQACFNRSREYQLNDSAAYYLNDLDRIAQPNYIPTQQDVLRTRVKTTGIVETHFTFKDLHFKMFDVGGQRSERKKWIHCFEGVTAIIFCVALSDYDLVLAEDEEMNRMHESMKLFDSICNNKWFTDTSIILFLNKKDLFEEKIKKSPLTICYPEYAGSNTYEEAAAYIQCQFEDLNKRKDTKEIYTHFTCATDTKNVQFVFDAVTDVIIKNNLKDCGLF
Sequence of Pyruvate kinase (Leishmania mexicana) (Q27686 2-499 E452W): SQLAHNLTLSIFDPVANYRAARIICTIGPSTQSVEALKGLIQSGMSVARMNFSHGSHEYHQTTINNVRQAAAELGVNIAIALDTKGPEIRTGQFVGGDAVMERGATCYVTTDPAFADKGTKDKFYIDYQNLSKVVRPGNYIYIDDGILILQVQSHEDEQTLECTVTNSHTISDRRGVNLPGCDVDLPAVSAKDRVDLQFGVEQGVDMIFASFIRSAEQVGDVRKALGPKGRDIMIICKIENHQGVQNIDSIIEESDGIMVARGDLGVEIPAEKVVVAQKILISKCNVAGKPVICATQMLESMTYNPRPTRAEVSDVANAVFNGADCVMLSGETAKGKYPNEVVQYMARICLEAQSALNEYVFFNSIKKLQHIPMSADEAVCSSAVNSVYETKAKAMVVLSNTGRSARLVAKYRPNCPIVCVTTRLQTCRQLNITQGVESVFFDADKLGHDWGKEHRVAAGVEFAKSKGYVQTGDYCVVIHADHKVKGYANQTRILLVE

Regarding `CCNc1nc(Cl)nc(NC(C)C)n1`, the Potency result in [1], in test [7], in test [8] and in test [12] was “inactive” throughout. In addition, the compound was called inactive in test [2], in test [3], in [4], in [5], in test [6] and in test [9]. Besides, the outcome in [14] was inactive. The max response in test [10] was 3.95% and -7.9%; in test [15], 2.61% (inactive) and -2.5% (inactive). Moreover, the activity change % (negative = inhibition) in test [11] is -11.1% (inactive) and -4.42% (inactive). The activation in test [13] is -0.0541% (inactive) and -0.0593% (inactive).

For the compound `COc1ccc2c(c1OC)C(=O)O[C@H]2[C@H]1c2cc3c(cc2CCN1C)OCO3`, the outcome in test [16], in test [18] and in test [19] was inactive. The Potency result in [17] was “inactive”.

For the compound `CCc1cccc(CC)c1N(COC)C(=O)CCl`, the Potency in [1] is 50.1 µM (active); in [12], 13.3 µM (active) and 24.3 µM (active). Also, the call in [2], in test [3], in [4], in test [5], in test [6] and in [9] was inactive. Besides, in test [14], the result was inactive. Besides, the Potency result in test [7] and in test [8] was “inactive” in each case. Moreover, the max response in test [10] is 18.2%; in test [15], -15.4% (inactive) and -21.3% (inactive). In test [11], the activity change % (negative = inhibition) is -17.8% (inactive) and -7.56% (inactive). Further, the activation in [13] was -1.33% (inactive) and -2.4% (inactive).

Regarding `O=C(O)CNCP(=O)(O)O`, the Potency entry in [7] and in test [8] was “inactive” throughout.

Turning to `CNC(=O)O/N=C/C(C)(C)SC`, the Potency entry in test [1] and in test [7] was “inactive” in each case. Besides, the result in test [2], in [3], in test [4], in test [5], in test [6] and in [9] was inactive. Also, in test [14], the result was inactive. Besides, the max response in [10] was -9.38% and -5.02% and 4.99%; in test [15] it was -1.1% (inactive) and -12.4% (inactive) and -2.16% (inactive). Moreover, in test [11], the activity change % (negative = inhibition) was -3.92% (inactive) and 16.1% (inactive) and 0.362% (inactive). The Potency in test [12] is 27.3 µM (active). In addition, the activation in [13] was -0.362% (inactive) and -4.25% (inactive) and 1.36% (inactive).
